Data: ChEMBL document CHEMBL3988442, “University of Dundee, Small-Polar-MMV Screening Library” (2021)
About 950 (1.4%) of roughly 69,000 compounds showed an effect of 50% or more. This is one part of a sample in which strong results are shown more often than they occur.

These compounds were tested on Mycobacterium tuberculosis (assay: Cornell M. t heat shock assay; note: in the data most compounds retested in dose-response had high values).
Type: functional, organism-based
Set-up: dose or concentration left out as unconfirmed

Row | SMILES | Percent Effect [%]
1 | CC(C)COC(C)C(=O)NCCNS(C)(=O)=O (configuration not stated) | -20.75
2 | Cc1nc(CO[C@@H]2CN(Cc3nccs3)[C@@H]3COC[C@@H]32)cs1.O=C(O)C(F)(F)F | -44.36
3 | Cc1cc(NCc2cccnc2)n2nc(C)cc2n1 | 1.456
4 | COCC1CC2(CCN(Cc3ccncc3)CC2)CN1C(C)C.O=C(O)C(F)(F)F.O=C(O)C(F)(F)F.O=C(O)C(F)(F)F (configuration not stated) | -9.126
5 | CC(Cn1cccn1)NCc1nc(-c2cccs2)no1 (configuration not stated) | 22.29
6 | Cc1cccc(CN2C[C@H](OCc3csc(C)n3)[C@H]3COC[C@H]32)n1.O=C(O)C(F)(F)F.O=C(O)C(F)(F)F | -14.33
7 | Cc1ccc(NC(=O)C(C)N2CCCN(c3nccs3)CC2)c(C)c1 (configuration not stated) | 58.85
8 | CN(C)c1ncnc2c1CCN(CC1CCOC1)CC2.O=C(O)C(F)(F)F (configuration not stated) | -1.073
9 | Cn1ccc(-c2cc(C(=O)N3CCC(O)CC3)c3ccccn23)n1 | 65.18
10 | CC(C)NC(=O)c1sc2ccccc2c1[C@H]1CC[C@H](CN)CC1.Cl | 6.071
11 | O=C1C[C@H]2CC[C@@H](CN1)N2C1CCOCC1 | -8.619
12 | Cc1ccc(C(C)NC(=O)CSCC(N)=O)cc1 (configuration not stated) | 15.53
13 | O=C(O)C(F)(F)F.c1csc(CN2CCc3nnc(COc4cncnc4)n3CC2)c1 | -24.48
14 | Cc1ccc(C(C)NC(=O)Cc2c(C)nc3cc(=O)[nH]n3c2C)s1 (configuration not stated) | 66.66
15 | CC(Cn1cccn1)NCc1ccc(OCc2ccncc2)cc1 (configuration not stated) | -3.58
16 | CN1CCCN(C(=O)c2ccnn2-c2ccc3ccccn23)CC1.O=C(O)C(F)(F)F | -45.73
17 | CCCC1CN(CCOc2ccccc2)C(=O)c2cccnc2O1 (configuration not stated) | -5.894
18 | CCCOCC(=O)N1CCCN(Cc2csc(CC)n2)CC1 | 22.03
19 | CCSCCn1cc(-c2nccs2)nn1 | 12.13
20 | CN(Cc1cccnc1)[C@@H]1CN(C(=O)CC2CC2)[C@@H]2CCCO[C@H]12.O=C(O)C(F)(F)F.O=C(O)C(F)(F)F | -21.3
21 | CN(C)C[C@@H]1CN(C2CCN(c3ccc(Cl)cc3)CC2)C[C@@H]1CO | 39.93
22 | Cc1noc(NC(=O)c2ccc(F)cc2)n1 | 105.9
23 | CCN(CC)C(=O)Cn1c(-c2ccc(Cl)cc2)nc(C)c(CCO)c1=O | 69.66

Row | SMILES | Percent Effect [%]
24 | CC(C)c1nn(C)c(N(C)C)c1CNC1CCOc2c(F)cccc21.Cl (configuration not stated) | 0.8128
25 | Cc1cc(N2CCOCC2)ccc1NC(C)c1nc(C(C)C)no1 (configuration not stated) | 45.07
26 | CC(C)=CCN1C(=O)[C@H]2CC[C@@H]1CN(c1ncccn1)C2 | -39.45
27 | COC1CN(C(=O)CC2CCCC2)CCC(=O)N(C)c2ccccc21 (configuration not stated) | 50.44
28 | O=c1c2cnc(N3CCOCC3)nc2ccn1Cc1ccco1 | -1.985
29 | COc1ccc(C)nc1NC(=O)CCc1c(C)nn(C)c1C | -18.22
30 | O=C(Nc1ccccn1)C1(n2cnnn2)CCCCC1 | 4.562
31 | CN(C)CCN1C(=O)CCC12CCN(Cc1cccs1)CC2.O=C(O)C(F)(F)F.O=C(O)C(F)(F)F | -4.329
32 | COCCCNC(=O)CN(C)C(=O)c1cc(C)ccc1O | 5.458
33 | CC(C)c1nn(C)c(N(C)C)c1CNC(C)c1ccc2c(c1)OCO2.Cl (configuration not stated) | 11.17
34 | COCCn1ccnc1C1CCCN(C(=O)CSCC2CC2)C1 (configuration not stated) | 75.33
35 | CCOc1ccc2nc(CN3CCC(CNC(C)=O)C3)ccc2c1 (configuration not stated) | 3.715
36 | COc1c(CNC(c2ccccc2)c2ccc(F)cc2)c(C)nn1C (configuration not stated) | -7.995
37 | c1ccc(OCCNc2ncnc3sc4c(c23)CCNC4)cc1 | 56.72
38 | CS(=O)(=O)Cc1ccc(Cl)cc1NCc1ccccc1F | 52.35
39 | CC(=O)Nc1nc(C(=O)Nc2ccc(N3CCCCC3)nc2)cs1 | 50.82
40 | COCCO[C@H]1CCN(Cc2ccsc2)[C@H]1Cc1cccnc1.O=C(O)C(F)(F)F.O=C(O)C(F)(F)F | -33.79
41 | C1CC(CO[C@@H]2CC[C@H]3[C@H]2OCCN3CC2CC2)CCO1.O=C(O)C(F)(F)F | -24.78
42 | Cc1cc2n(n1)CC(CNC1CCN(Cc3ccncc3)CC1)CN2 (configuration not stated) | -16.93
43 | O=C(O)C(F)(F)F.O=C1NCC[C@]12CN(CC1CCOCC1)C[C@H]2c1ccccc1 | -6.347
44 | CN[C@@H]1CCC[C@@H](Oc2ccccc2Oc2ccc(C)cc2)[C@@H]1O | 50.23
45 | COCC(C)NC(=O)c1cn(C(C)(C)C)c2ncccc12 (configuration not stated) | -8.611
46 | CC(C)Cc1nc(CN(C)c2cc(C(C)C)nc3ccnn23)no1 | 23.84

Row | SMILES | Percent Effect [%]
47 | CCSCCNc1nc2c(s1)c(C)nn2C | 6.366
48 | CN(C)C(=O)N1C[C@@H]2CC[C@H](C1)N(S(=O)(=O)c1cccnc1)C2 | -21.11
49 | Cc1nc(CN2C[C@@H]3COC[C@]3(COCC(=O)N(C)C)C2)cs1.O=C(O)C(F)(F)F | -21.91
50 | CCOCCCn1c(NC(=O)c2scnc2C)nc2ccccc21 | 84.26
51 | CCC(=O)Nc1cccc(OCC(=O)N[C@@H]2C[C@H]3CC[C@@H]2C3)c1 | -8.125
52 | CC(c1cccc(-c2ncccc2F)c1)N(C)C (configuration not stated) | 76.79
53 | Cc1cnn(CC2CN(c3cnc4ccccc4n3)CCO2)c1 (configuration not stated) | 103.1
54 | O=S(=O)(Cc1nc(C2CC2)no1)c1cc(F)ccc1F | 12.65
55 | C=C/C=c1\c(=C/C)oc2c(NCc3ccccc3)ncnc12 | -0.4342
56 | Cc1ccoc1C(=O)N1C[C@H](OCc2cccnc2)[C@H]2OCCC[C@H]21.O=C(O)C(F)(F)F | -24.06
57 | Cc1noc(C)c1CN(C)Cn1c(=O)oc2ccccc21 | -12.14
58 | CN(C)Cc1ccc(C(=O)N2CCCC(COc3ccc(F)cc3)C2)o1 (configuration not stated) | 1.225
59 | c1coc(-c2nc(CNCCn3cccn3)cs2)c1 | -1.03
60 | Cc1cccc(CN2C[C@@H]3COC[C@]3(CNC(=O)C3CC3)C2)c1.O=C(O)C(F)(F)F | 2.9
61 | Cc1ccc(CN2CC[C@@H]3O[C@@H](C(=O)N4CCN(C)CC4)C[C@@H]32)cc1.O=C(O)C(F)(F)F.O=C(O)C(F)(F)F | 25.47
62 | CNS(=O)(=O)CCNc1cc(C)nc2cc(C)nn12 | 10.96
63 | Cn1ccc(C(=O)Nc2nnc(-c3ccccn3)[nH]2)cc1=O | 24.76
64 | CCCC(CNc1cc(C(C)C)nc2ccnn12)N(C)C (configuration not stated) | 105.9
65 | CN(Cc1cncnc1)[C@@H]1CN(C(=O)c2ccco2)[C@@H]2CCCO[C@H]12.O=C(O)C(F)(F)F | 50.13
66 | COCC(=O)NCc1cc(=O)n2c(n1)CN(C)CCC2.O=C(O)C(F)(F)F | 2.895
67 | COCCNC(=O)CCc1c(C)nn(-c2nc(C)c(C)c(=O)[nH]2)c1C | 37.18
68 | c1ccc(CCN2CCCC2c2ccnc(Nc3ncccn3)n2)cc1 (configuration not stated) | 91.35
69 | Cc1csc(NC(=O)c2cnc(C3CCCN(C)C3)cn2)n1 (configuration not stated) | 23.5

Row | SMILES | Percent Effect [%]
70 | CC(C)N1CCCC(CN(C)c2ccc(Cn3ccnc3)cn2)C1 (configuration not stated) | -4.084
71 | Cl.O=C(NC1CCCC1)c1ccnc(C2CCNCC2)c1 | -6.855
72 | O=C(O)C(F)(F)F.c1cc(-c2ccc3nc(C4CCN(CC5CC5)CC4)nn3c2)cs1 | -34.74
73 | CS(=O)(=O)NC[C@]12COC[C@H]1CN(Cc1ccc3c(c1)OCO3)C2.O=C(O)C(F)(F)F | 3.977
74 | CN(C)C(=O)CN1C(=O)CCC12CCN(Cc1ccsc1)CC2.O=C(O)C(F)(F)F | -0.1041
75 | FC(F)(F)c1ccccc1CN1CCOC[C@H](Oc2cccnc2)C1 | -28.03
76 | Cc1ccccc1NC(=O)c1cncc(C2CCNCC2)n1.Cl | 27.66
77 | OC(CN1CCN(CC2CC2)CC1)c1ccc(Br)cc1 (configuration not stated) | 6.961
78 | COCCN1CCN(CCS(C)(=O)=O)CC1C (configuration not stated) | -13.47
79 | CCOCCNC1(c2ccc(Cl)cc2)CCOCC1 | 12.33
80 | CC[C@@H]1N(C)CCC[C@]12CCC(=O)N2Cc1ccncc1.O=C(O)C(F)(F)F.O=C(O)C(F)(F)F | -9.742
81 | CCc1cc(N(C)Cc2ccno2)n2nc(C)c(C)c2n1 | 27.53
82 | CN(C)c1ccc(CN(CCCn2ccnc2)Cc2c[nH]cn2)cc1.O=C(O)CC(O)(CC(=O)O)C(=O)O | 16.53
83 | O=C(NC[C@]12COC[C@H]1CN(C1CCOCC1)C2)c1ccco1.O=C(O)C(F)(F)F | -7.738
84 | Cc1ccc(C(C)N(C)CCS(=O)(=O)CCC(N)=O)cc1 (configuration not stated) | 68.62
85 | CC(=O)N1N=C(c2ccccc2)OC1C(=O)NCCc1cccc(F)c1 (configuration not stated) | 26
86 | O=C(CN1C(=O)CCNC1=O)N1CCOC(c2ccc(F)cc2)C1 (configuration not stated) | 12.93
87 | Cc1ccc(C(=O)N2CCc3c(CN4CCCC4)nn(C)c3C2)cc1C.O=C(O)C(F)(F)F | -28.38
88 | CCc1noc(CN2C[C@H]3CC[C@@H]2CN(C2Cc4ccccc4C2)C3)n1 | 18.74
89 | Cn1nc(COc2cccnc2)c2c1CCN(c1cnccn1)C2.O=CO.O=CO | 1.293
90 | O=C(CCN1CCN(c2ccc3nncn3n2)CC1)N1CCCCC1 | -7.972
91 | CCn1cc(NC(=O)CN2C(=O)CC(C)(C)c3ccccc32)cn1 | 52.7
92 | Cc1ccc(CN2CCn3c(CN4CCN(C)CC4)cnc3C2C)s1.O=C(O)C(F)(F)F.O=C(O)C(F)(F)F.O=C(O)C(F)(F)F (configuration not stated) | -29.44
